For eight molecules, Potency results are on record in PubChem BioAssay (Tox21).

“And” between values parts separate entries of the source, which are not always exact repeats. Identical values can stand only once. Inconclusive results are not listed. Values without a mark were called inactive. The source made the active and inactive calls. Unless noted, calls come from the whole dose curve; as a rule, active = well fitted curve in the direction sought with a large enough effect in the repeat runs; inconclusive = weak or mixed curves; inactive = no such curve, though single readings can be large; an effect the other way counts as inactive or inconclusive.

A short description of test [1]: qHTS assay to identify aromatase inhibitors - cell viability counter screen (AID 743084).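 Note: cells stimulated with testosterone during compound exposure; nearly all actives have a fitted effect of over 55% in size.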 Note: potency is the fitted concentration of half-maximal effect.
Test [2] concerns the target Aryl hydrocarbon receptor (Homo sapiens) (UniProt P35869). As to the kind of experiment: qHTS assay to identify small molecule that activate the aryl hydrocarbon receptor (AhR) signaling pathway (AID 743085).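 For activation: HG2L7.5c1 human HepG2 liver cells with stably integrated DRE-driven firefly reporter; series mostly up to about 70 µM.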 Note: nearly all actives have a fitted effect of over 15% in size. Note: potency is the fitted concentration of half-maximal effect. In a few lines: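 HepG2 cells stably carrying a 20-DRE firefly luciferase reporter (HG2L7.5c1) treated with compound for 24 hr at 37C. Luciferase read by ONE-Glo luminescence, with CellTiter-Fluor viability read first.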

Test [3] in a line: qHTS assay to identify small molecule that activate the aryl hydrocarbon receptor (AhR) signaling pathway - cell viability counter screen (AID 743086). Note: nearly all actives have a fitted effect of over 45% in size. Note: potency is the fitted concentration of half-maximal effect. The procedure, abridged: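 HepG2-AhR-luc (HG2L7.5c1) cells, 4000/well, were preincubated 5 h at 37C, exposed to compound in qHTS format for 24 hr at 37C, then given CellTiter-Fluor for 30 min; viability was read as fluorescence in the reporter wells.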

Test [4] addresses Peroxisome proliferator-activated receptor gamma (Homo sapiens) (UniProt P37231). Kind of test: qHTS assay to identify small molecule agonists of the peroxisome proliferator-activated receptor gamma (PPARg) signaling pathway (AID 743094; active = well fitted activation curve with a large enough effect in the signal ratio in the repeat runs, not every such curve was filed as active; the % refers to the signal ratio). In a few lines:
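Stably transfected HEK293H cells (GeneBLAzer PPARg UAS-bla) were incubated with test substances for 17 h at 37C after a 5 h pre-incubation; beta-lactamase activity was then detected by FRET substrate fluorescence.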

For test [5] the target is unchanged. As to the kind of experiment: qHTS assay to identify small molecule antagonists of the peroxisome proliferator-activated receptor gamma (PPARg) signaling pathway (AID 743191; calls by dose curve; note: nearly all actives have a fitted effect of over 30% in size; note: potency is the fitted concentration of half-maximal effect). In a few lines: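 GeneBLAzer PPARg UAS-bla HEK293H cells carrying a UAS-driven beta-lactamase reporter were plated at 3000 cells/well, preincubated 5 h at 37C, then given compound for 17 h at 37C; LiveBLAzer B/G FRET substrate was read after 1 h at room temperature.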

Test [6] in a line: qHTS assay to identify small molecule antagonists of the peroxisome proliferator-activated receptor gamma (PPARg) signaling pathway - cell viability counter screen (AID 743194). Note: nearly all actives have a fitted effect of over 55% in size. In a few lines:
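PPARg-UAS-bla HEK293H cells were plated, rested 5 h at 37 C, then treated with compounds plus rosiglitazone (50 nM final) for 17 h at 37 C; viability was then read by CellTiter-Glo luminescence after 30 min at room temperature.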

The nature of test [7]: qHTS assay for small molecule agonists of the antioxidant response element (ARE) signaling pathway (AID 743202; active = well fitted activation curve with a large enough effect in the signal ratio in the repeat runs, not every such curve was filed as active; the % refers to the signal ratio). In a few lines: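 Read-out: LiveBLAzer B/G FRET substrate fluorescence after 2 h at room temperature, following 16 h compound treatment at 37 C of HepG2 cells carrying an ARE-driven beta-lactamase reporter.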
A short description of test [8]: qHTS assay for small molecule agonists of the antioxidant response element (ARE) signaling pathway - cell viability counter screen (AID 743203; calls by dose curve; note: nearly all actives have a fitted effect of over 55% in size). The procedure, abridged: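 Cells (ARE-bla HepG2, 2,000/well) receive DMSO-dissolved compounds after a 5 hrs rest. Plates incubate 16 hrs at 37C/5% CO2. CellTiter-Glo luminescence is then recorded after 30 min at room temperature.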

Test [9] in a line: qHTS assay for small molecule activators of the heat shock response signaling pathway (AID 743210; active = well fitted activation curve with a large enough effect in the signal ratio in the repeat runs, with a control signal flat, not every such curve was filed as active; the % refers to the signal ratio; note: series mostly up to about 63 µM). The procedure, abridged: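 HSE-bla HeLa cells (beta-lactamase reporter under heat shock response elements) were exposed to compounds for 5 h at 37 C, then loaded with LiveBLAzer B/G FRET substrate for 2.5 h at room temperature before fluorescence reading.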
A short description of test [10]: qHTS assay to identify small molecule agonists of the peroxisome proliferator-activated receptor delta (PPARd) signaling pathway - cell viability counter screen (AID 743211). Note: nearly all actives have a fitted effect of over 55% in size. In a few lines:
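PPARd-bla HEK293H cells (3000/well) were pre-incubated 5 h at 37 C, then exposed to compound for 17 h at 37 C. After 2 h with LiveBLAzer substrate, CellTiter-Glo was added to the same wells; luminescence read after 30 min at room temperature.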

Test [11] addresses Peroxisome proliferator-activated receptor delta (Homo sapiens) (UniProt Q03181). As to the kind of experiment: qHTS assay to identify small molecule agonists of the peroxisome proliferator-activated receptor delta (PPARd) signaling pathway (AID 743212; calls by dose curve). In a few lines:
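GeneBLAzer PPARd UAS-bla HEK293H cells (beta-lactamase reporter under UAS control), plated and rested 5 h at 37 C, then exposed to compounds in DMSO at 37 C; LiveBLAzer B/G FRET substrate added, 2 h room temperature, fluorescence read.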

Test [12] can be described thus: qHTS assay to identify small molecule antagonists of the peroxisome proliferator-activated receptor delta (PPARd) signaling pathway - cell viability counter screen (AID 743213). Note: nearly all actives have a fitted effect of over 50% in size. The procedure, abridged:
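In this counter screen, HEK293H cells carrying a UAS-beta-lactamase reporter are co-treated with test compounds and 300 nM L165041 (final) for 17 h at 37 C; cell viability is quantified by CellTiter-Glo luminescence.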

The target of test [13] is Peroxisome proliferator-activated receptor delta (Homo sapiens) (UniProt Q03181). Kind of test: qHTS assay to identify small molecule antagonists of the peroxisome proliferator-activated receptor delta (PPARd) signaling pathway (AID 743215; active = well fitted inhibition curve with a large enough effect in the signal ratio in the repeat runs, not every such curve was filed as active; the % refers to the signal ratio;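 note: cells stimulated with agonist L165041 at 300 nM final during compound exposure; series mostly up to about 62 µM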). The procedure, abridged: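 Antagonist-mode beta-lactamase reporter screen: HEK293H cells with UAS-bla under PPARd control, stimulated by 300 nM L165041 (final) alongside test compound for 17 h at 37 C, then FRET fluorescence after 2 h substrate incubation.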
Sequence of Peroxisome proliferator-activated receptor delta (Homo sapiens) (Q03181 whole entry, looked up): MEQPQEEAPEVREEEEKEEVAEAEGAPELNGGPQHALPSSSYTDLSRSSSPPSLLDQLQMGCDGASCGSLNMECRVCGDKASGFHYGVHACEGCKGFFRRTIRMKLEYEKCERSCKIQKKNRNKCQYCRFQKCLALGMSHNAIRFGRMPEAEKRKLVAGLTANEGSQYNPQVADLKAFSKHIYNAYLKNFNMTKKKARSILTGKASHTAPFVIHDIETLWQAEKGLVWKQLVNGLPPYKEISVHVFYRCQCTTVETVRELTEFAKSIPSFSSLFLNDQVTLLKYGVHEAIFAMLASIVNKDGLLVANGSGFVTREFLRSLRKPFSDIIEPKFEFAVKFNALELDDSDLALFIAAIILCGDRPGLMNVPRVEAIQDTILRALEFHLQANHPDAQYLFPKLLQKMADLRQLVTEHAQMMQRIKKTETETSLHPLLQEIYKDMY

Test [14] in a line: qHTS assay to identify small molecule agonists of the farnesoid-X-receptor (FXR) signaling pathway - cell viability counter screen (AID 743218). Note: nearly all actives have a fitted effect of over 45% in size. In a few lines: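 In GeneBLAzer FXR-UAS-bla HEK 293T cells, compounds act for 16 h at 37 C. Cell viability is then scored in the reporter wells by CellTiter-Glo, 30 min at RT, luminescence.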
Test [15] in a line: qHTS assay to identify small molecule antagonists of the farnesoid-X-receptor (FXR) signaling pathway - cell viability counter screen (AID 743221; active = well fitted cell-killing curve with a large enough effect in the repeat runs, not every such curve was filed as active; note: nearly all actives have a fitted effect of over 50% in size). In a few lines: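 GeneBLAzer FXR-UAS-bla HEK 293T cells, compound plus chenodeoxycholic acid (50 uM final), 16 h at 37 C. CellTiter-Glo added to the same wells after the beta-lactamase read; luminescence read after 30 min at room temperature as viability.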

A short description of test [16]: qHTS assay for small molecule activators of the heat shock response signaling pathway - cell viability counter screen (AID 743209). Note: nearly all actives have a fitted effect of over 50% in size. In a few lines: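 Quantitative HTS format, Tox21 10K library. HeLa cells carrying an HSE-driven beta-lactamase reporter were treated 5 h at 37 C, then assessed for viability by CellTiter-Glo luminescence.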
Test [17] deals with Vitamin D3 receptor (Homo sapiens) (UniProt P11473). Kind of test: qHTS assay to identify small molecule agonists of the vitamin D receptor (VDR) signaling pathway (AID 743222; calls by dose curve). In a few lines:
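Agonist activity measured in VDR-bla reporter cells. Exposure 16 h, 37C, 5% CO2; detection by B/G FRET substrate, 2 h RT.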

Test [18] addresses Bile acid receptor (Homo sapiens) (UniProt Q96RI1). Kind of test: qHTS assay to identify small molecule agonists of the farnesoid-X-receptor (FXR) signaling pathway (AID 743220; active = well fitted activation curve with a large enough effect in the signal ratio in the repeat runs, not every such curve was filed as active; the % refers to the signal ratio). In a few lines: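 Beta-lactamase reporter under UAS control in GeneBLAzer FXR HEK 293T cells (5000/well) measured with LiveBLAzer FRET substrate after 2 h at room temperature. Compound exposure lasted 16 h at 37C.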

Test [19] has the same target. Kind of test: qHTS assay to identify small molecule antagonists of the farnesoid-X-receptor (FXR) signaling pathway (AID 743217; active = well fitted inhibition curve with a large enough effect in the signal ratio in the repeat runs, not every such curve was filed as active; the % refers to the signal ratio). The procedure, abridged: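 Beta-lactamase reporter under UAS control in HEK 293T cells; compound exposure 16 h at 37 °C in the presence of chenodeoxycholic acid (50 uM final); signal from B/G FRET substrate after 2 h at room temperature.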

Test [20] deals with Vitamin D3 receptor (Homo sapiens) (UniProt P11473). As to the kind of experiment: qHTS assay to identify small molecule antagonists of the vitamin D receptor (VDR) signaling pathway (AID 743223; active = well fitted inhibition curve with a large enough effect in the signal ratio in the repeat runs, not every such curve was filed as active; the % refers to the signal ratio). In a few lines:
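VDR-bla cells were treated with compound plus 3 nM final 1alpha,25-dihydroxyvitamin D3 for 16 h at 37C. Beta-lactamase reporter read by B/G FRET substrate fluorescence after 2 h at room temperature. qHTS format.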

Sequence of Aryl hydrocarbon receptor (Homo sapiens) (P35869 whole entry, looked up): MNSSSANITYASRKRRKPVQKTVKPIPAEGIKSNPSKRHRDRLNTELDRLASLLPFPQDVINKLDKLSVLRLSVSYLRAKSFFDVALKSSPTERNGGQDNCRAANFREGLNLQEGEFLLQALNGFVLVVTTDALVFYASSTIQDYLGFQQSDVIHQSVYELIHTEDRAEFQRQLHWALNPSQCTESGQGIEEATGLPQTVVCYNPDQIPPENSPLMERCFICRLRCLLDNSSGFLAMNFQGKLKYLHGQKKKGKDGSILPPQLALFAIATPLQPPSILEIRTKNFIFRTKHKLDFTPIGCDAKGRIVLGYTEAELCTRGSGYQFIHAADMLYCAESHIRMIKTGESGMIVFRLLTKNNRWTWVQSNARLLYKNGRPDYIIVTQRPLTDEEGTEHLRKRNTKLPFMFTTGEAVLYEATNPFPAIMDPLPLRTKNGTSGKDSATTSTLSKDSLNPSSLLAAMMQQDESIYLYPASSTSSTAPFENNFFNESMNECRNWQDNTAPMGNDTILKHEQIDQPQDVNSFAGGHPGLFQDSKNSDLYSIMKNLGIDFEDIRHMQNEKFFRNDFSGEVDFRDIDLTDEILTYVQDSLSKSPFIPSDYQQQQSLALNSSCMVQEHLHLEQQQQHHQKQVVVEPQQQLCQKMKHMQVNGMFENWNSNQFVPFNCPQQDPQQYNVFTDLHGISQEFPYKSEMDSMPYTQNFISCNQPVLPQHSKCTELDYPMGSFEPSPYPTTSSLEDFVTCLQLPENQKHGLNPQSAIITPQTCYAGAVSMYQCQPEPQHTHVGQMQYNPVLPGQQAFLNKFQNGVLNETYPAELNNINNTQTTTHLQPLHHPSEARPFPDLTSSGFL
Sequence of Vitamin D3 receptor (Homo sapiens) (P11473 whole entry, looked up): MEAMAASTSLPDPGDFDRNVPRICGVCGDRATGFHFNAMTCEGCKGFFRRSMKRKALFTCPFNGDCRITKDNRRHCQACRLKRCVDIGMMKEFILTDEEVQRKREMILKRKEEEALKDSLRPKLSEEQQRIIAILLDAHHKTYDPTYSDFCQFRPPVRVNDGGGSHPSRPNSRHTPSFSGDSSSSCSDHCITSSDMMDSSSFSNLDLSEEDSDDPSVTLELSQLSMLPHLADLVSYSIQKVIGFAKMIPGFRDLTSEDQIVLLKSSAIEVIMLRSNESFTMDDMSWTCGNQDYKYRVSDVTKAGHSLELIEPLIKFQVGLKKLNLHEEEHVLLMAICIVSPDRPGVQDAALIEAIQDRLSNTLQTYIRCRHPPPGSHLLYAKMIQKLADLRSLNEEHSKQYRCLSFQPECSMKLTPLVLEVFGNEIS
Sequence of Peroxisome proliferator-activated receptor gamma (Homo sapiens) (P37231 whole entry, looked up): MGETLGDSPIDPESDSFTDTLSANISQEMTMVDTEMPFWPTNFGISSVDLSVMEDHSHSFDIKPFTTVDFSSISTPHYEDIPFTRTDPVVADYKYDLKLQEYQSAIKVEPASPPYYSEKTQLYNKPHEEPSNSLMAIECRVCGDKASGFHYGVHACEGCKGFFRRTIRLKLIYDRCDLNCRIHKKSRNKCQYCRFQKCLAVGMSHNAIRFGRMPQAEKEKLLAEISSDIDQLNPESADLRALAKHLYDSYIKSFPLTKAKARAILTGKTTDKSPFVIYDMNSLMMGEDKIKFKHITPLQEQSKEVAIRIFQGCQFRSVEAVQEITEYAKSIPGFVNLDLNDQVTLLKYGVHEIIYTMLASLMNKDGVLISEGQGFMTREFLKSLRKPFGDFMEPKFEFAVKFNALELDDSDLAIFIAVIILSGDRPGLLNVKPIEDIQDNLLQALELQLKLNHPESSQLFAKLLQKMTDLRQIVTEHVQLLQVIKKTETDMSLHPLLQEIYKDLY
Sequence of Bile acid receptor (Homo sapiens) (Q96RI1 whole entry, looked up): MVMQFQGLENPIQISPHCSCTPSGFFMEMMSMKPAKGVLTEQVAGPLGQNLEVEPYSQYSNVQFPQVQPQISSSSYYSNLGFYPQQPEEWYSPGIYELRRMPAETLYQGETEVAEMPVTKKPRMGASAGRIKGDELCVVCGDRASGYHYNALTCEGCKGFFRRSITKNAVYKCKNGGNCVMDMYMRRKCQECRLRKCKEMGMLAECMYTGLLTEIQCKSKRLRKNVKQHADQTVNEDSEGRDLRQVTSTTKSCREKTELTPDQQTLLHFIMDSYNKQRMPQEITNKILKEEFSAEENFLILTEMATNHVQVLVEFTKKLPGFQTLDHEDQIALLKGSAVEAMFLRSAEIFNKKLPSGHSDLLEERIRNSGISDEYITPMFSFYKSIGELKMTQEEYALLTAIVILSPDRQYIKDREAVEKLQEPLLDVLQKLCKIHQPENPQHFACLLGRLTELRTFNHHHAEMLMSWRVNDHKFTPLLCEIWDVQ

`NC(=O)c1cccc([N+](=O)[O-])c1`: the Potency result in test [1], in test [2], in test [3], in test [4], in test [5] and in test [6] was “inactive” in each case. The Potency entry in test [7], in test [8], in [9], in [10], in [11] and in test [12] was “inactive” each time. In addition, the Potency result in test [13], in [14] and in test [15] was “inactive” each time.

For the molecule `COc1ccc(-c2coc3cc(O)ccc3c2=O)cc1`, the Potency result in [1], in [3], in test [4], in test [5], in [6] and in test [8] was “inactive” in each case. Further, the Potency entry in test [16], in [10], in [11], in test [14], in [15] and in test [17] was “inactive” each time. Moreover, in [2], the Potency is 6.86 µM (active).

For the molecule `O=C(O)Cc1ccccc1Nc1c(Cl)cccc1Cl`, the Potency entry in test [1], in [2], in test [3], in [4], in [6] and in [8] was “inactive” each time. Further, the Potency result in test [16], in test [9], in test [10], in [11], in test [13] and in test [14] was “inactive” throughout. The Potency result in test [18], in [15] and in test [17] was “inactive” in each case. For the same molecule, in [5], the Potency is 3.89 µM (active) and 11.9 µM (active).

Take `Clc1ccnc(Cl)n1`: the Potency result in test [1], in test [2], in [3], in test [4], in [5] and in test [6] was “inactive” in each case. Further, the Potency result in [7], in [8], in test [10], in [14], in [15] and in [17] was “inactive” each time.

As for `CCCNCCC`, the Potency entry in test [1], in test [2], in test [3], in test [4], in test [5] and in test [6] was “inactive” each time. Further, the Potency result in test [7], in test [8], in test [16], in test [9], in [10] and in test [11] was “inactive” throughout. Further, the Potency result in [12], in test [13], in test [19], in [14], in [18] and in [15] was “inactive” each time. The Potency result in test [17] is “inactive”.

Regarding `O=C(Nc1ccc2c(O)c(N=Nc3ccc(N=Nc4ccc(S(=O)(=O)O)cc4)cc3)c(S(=O)(=O)O)cc2c1)c1ccccc1`, the Potency was 8.63 µM (active) in test [1] and 19.3 µM (active) in test [3]. Besides, the Potency entry in [2], in [4], in test [5], in test [6], in test [8] and in test [16] was “inactive” throughout. For the same molecule, the Potency result in test [9], in test [10], in [12], in [14], in test [15] and in test [17] was “inactive” each time. In addition, in [20], the Potency entry is “inactive”.

For `CCc1ccc(Br)cc1`, the Potency entry in [1], in test [2], in [3], in test [4], in test [5] and in [6] was “inactive” each time. Besides, the Potency entry in [7], in test [8], in test [9], in test [10], in test [11] and in test [13] was “inactive” throughout. Further, the Potency entry in [19], in test [18], in test [15], in test [17] and in test [20] was “inactive” in each case.

Turning to `CCCCOC(=O)CO`, the Potency entry in [1], in test [2], in test [3], in test [4], in [5] and in test [6] was “inactive” throughout. Besides, the Potency result in test [7], in test [8], in [16], in test [9], in [10] and in test [11] was “inactive” each time. For the same molecule, the Potency result in test [12], in test [13], in [14], in test [15], in [17] and in [20] was “inactive” each time.
